Screens from PubChem.
Shiga toxin inh: inhibitors of Shiga toxin in Vero cells | Vero cells, Shiga toxin protein synthesis inhibition reporter | inhibition, % at 38.7 µM | 290,000 compounds, 9.2% hits | AID 2315; in the data active = inhibition mostly above about 28%, no sharp cut-off; inactive = mostly below about 43%
AMA1 RON2 block: inhibitors of Plasmodium falciparum AMA1-RON2 interaction | AlphaScreen AMA1-biotinylated RON2 peptide binding | Potency, µM (highest dose often 58.2 µM), most hits filed as inhibitors | 360,000 compounds, 0.2% hits; note: nearly all actives have a fitted effect of over 45% in size
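AMA1 (3D7) with his tag at 25 nM final met compounds first, then biotinylated RON2 peptide at 25 nM; detection used donor plus acceptor beads, 10 µg/mL apiece, read by AlphaScreen after 30 min at room temperature.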
SARS PLpro yeast: blocks SARS-CoV papain-like protease in a yeast assay. S. cerevisiae expressing SARS-CoV PLpro, growth rescue. Potency, µM (top dose mostly 32.9 µM), most hits filed as activators. 330,000 compounds, 0.19% hits; calls by dose curve; note: nearly all actives have a fitted effect of over 55% in size
Pf growth 48h: inhibits P. falciparum growth in the first generation, 48 h. P. falciparum luciferase growth in erythrocytes, 48 h. Potency, µM (doses to about 28.7 µM), most hits filed as inhibitors. 310,000 compounds, 5.9% hits
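Growth was read as firefly luciferase luminescence after a 48 h, 37 C, 5% CO2 exposure of compounds to reporter-bearing P. falciparum cultures (0.1% parasitemia, 2% hematocrit final) in Albumax-supplemented RPMI 1640.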
CHX counter: counter-screen for Shiga toxin inhibitors: cycloheximide protein synthesis inhibition; cell reporter, cycloheximide protein synthesis inhibition counterscreen; max response, %; 300,000 compounds, 12% hits; AID 2314; in the data active = max response mostly above about 13%, no sharp cut-off; inactive = mostly below about 14%; note: read at 38.3 µM for the half of the compounds with a filed dose
Pf growth 96h: inhibits malaria parasite growth, 96 h. 320,000 compounds, 6.9% hits. Potency, µM (titrated, usually from 28.7 µM), most hits filed as inhibitors. P. falciparum luciferase reporter growth, 96 h. AID 504834
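Two-generation exposure (96 h) targets delayed-death phenotype. Reporter parasites carrying integrated firefly luciferase, in red cells at 2% hematocrit and 0.05% parasitemia final, kept at 37 C, 5% CO2; luminescence loss indicates inhibition.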
A number is an active result; [ ] = another dose, or the depositor's remark. A selection: hits, their analogues and other compounds. The true share with any hit is near 19%. Unless noted, calls come from the whole dose curve; as a rule, active = well fitted curve in the direction sought with a large enough effect; inconclusive = small, poorly fitted or top-dose-only effect, or another doubt; inactive = no such curve, though single readings can be large; an effect the other way counts as inactive or inconclusive.

For COc1ccc(-c2cnnc(N/N=C/C(C)=C/c3ccccc3)n2)cc1 the results were Shiga toxin inh inactive, SARS PLpro yeast inactive, Pf growth 48h inactive, CHX counter inactive and Pf growth 96h inactive.
Screening CCOC(=O)c1ccc(NC(=O)CSCCC(=O)O)cc1 returned Shiga toxin inh inactive, AMA1 RON2 block inactive, SARS PLpro yeast inactive, Pf growth 48h inactive, CHX counter inactive and Pf growth 96h inactive.
For CC1CC(NC(=O)c2c(O)nc3ccccn3c2=O)CC(C)(C)C1 (stereo not given) the results were AMA1 RON2 block inactive.
`CCC(=O)[C@@]1(C)[C@H](C)C[C@@H]2[C@@H]3CCC4=CC(=O)C=C[C@@]4(C)[C@H]3[C@H](O)C[C@]21C` gave Pf growth 48h 2.56µM and Pf growth 96h 2.56µM.
O=C(Nc1nnc(S(=O)(=O)N2CCCCCC2)s1)c1ccccc1F was read as Shiga toxin inh inactive, AMA1 RON2 block inactive, SARS PLpro yeast inactive, Pf growth 48h inactive, CHX counter 11 and Pf growth 96h inactive.
Screening O=C(N1CCCC1)C(F)(F)Oc1ccc(F)cc1 returned Shiga toxin inh 32, AMA1 RON2 block inactive, SARS PLpro yeast inactive, Pf growth 48h inactive, CHX counter inactive and Pf growth 96h inactive.
COc1ccccc1CCc1nnc(CCC(=O)NC(C)Cc2cccs2)o1 (stereo not given) was read as Shiga toxin inh inactive, AMA1 RON2 block inactive, SARS PLpro yeast inactive, Pf growth 48h inactive, CHX counter inactive and Pf growth 96h inactive.
`C=CCn1c(N)cc(=O)nc1SC(C)C(=O)Nc1ccc(C(=O)OCC)cc1` (stereo not given) gave Shiga toxin inh inactive, AMA1 RON2 block inactive, SARS PLpro yeast inactive, Pf growth 48h 4.1µM, CHX counter inactive and Pf growth 96h inactive.
`COc1ccccc1S(=O)(=O)Nc1cc(C)nn1-c1ccc(C)cc1` gave Shiga toxin inh inactive, AMA1 RON2 block inactive, SARS PLpro yeast inactive, Pf growth 48h 2.62µM, CHX counter inactive and Pf growth 96h inconclusive.
Screening Cc1nnc(-c2ccccc2)nc1N1CCOCC1 returned Shiga toxin inh inactive, AMA1 RON2 block inactive, SARS PLpro yeast inactive, Pf growth 48h inactive, CHX counter inactive and Pf growth 96h inactive.
For COC(=O)/C=C/c1cnc2ccccc2c1 the results were Shiga toxin inh 118, AMA1 RON2 block inactive, SARS PLpro yeast inactive, Pf growth 48h inactive, CHX counter 36 and Pf growth 96h inactive.
`COc1ccc(/C=N/Nc2cc(N(C)C)nc(N(C)C)n2)cc1` gave Shiga toxin inh inactive, AMA1 RON2 block inconclusive, SARS PLpro yeast inactive, Pf growth 48h inconclusive, CHX counter inactive and Pf growth 96h 12µM.
O=C(NCCCc1ccccc1)c1ccc(F)cc1 was read as Shiga toxin inh 55, AMA1 RON2 block inactive, SARS PLpro yeast inactive, Pf growth 48h inactive, CHX counter 34 and Pf growth 96h 17µM.
`O=C(CCN1CCN(c2ccccc2)CC1)Nc1ccc2c(c1)OCO2` gave Shiga toxin inh inactive, AMA1 RON2 block inactive, SARS PLpro yeast inactive, Pf growth 48h inconclusive, CHX counter inactive and Pf growth 96h inactive.
Screening Cc1ccc(S(=O)(=O)NC(=O)NCc2ccccc2)cc1 returned Shiga toxin inh inactive, AMA1 RON2 block inactive, SARS PLpro yeast inactive and CHX counter inactive.
For Oc1ccc(/C=N/NC(=S)Nc2cccnc2)cc1O the results were Shiga toxin inh inactive, AMA1 RON2 block inactive, SARS PLpro yeast inactive, Pf growth 48h inactive, CHX counter inactive and Pf growth 96h inactive.
Screening CCN(C(=O)c1ccc2c(SCC(=O)O)c3c(nc2c1)CCC3)c1cc(Cl)ccc1OC returned Shiga toxin inh inactive, AMA1 RON2 block inactive, SARS PLpro yeast inactive, Pf growth 48h inconclusive, CHX counter inactive and Pf growth 96h inactive.
Screening COc1ccc(NC(=O)C2C3C=CC4(O3)C2C(=O)N(CCN2CCCCC2)C4C(=O)NC2CCCC(C)C2C)cc1 (stereo not given) returned Shiga toxin inh inactive, AMA1 RON2 block inactive, SARS PLpro yeast inactive, Pf growth 48h inconclusive, CHX counter inactive and Pf growth 96h inactive.
Screening O=C(COc1ccc(F)cc1)Nc1nc2c(s1)CCCC2 returned Shiga toxin inh inactive, AMA1 RON2 block inactive, SARS PLpro yeast inactive, Pf growth 48h inactive, CHX counter 38 and Pf growth 96h inconclusive.
Screening COc1cc2c(cc1OC)CN(C(=O)c1cccs1)CC2 returned Shiga toxin inh inactive, AMA1 RON2 block inactive, SARS PLpro yeast inactive, Pf growth 48h 0.657µM, CHX counter inactive and Pf growth 96h inactive.
For N#CCc1c(C#N)c(N)nc(N2CCCC(CO)C2)c1C#N (stereo not given) the results were Shiga toxin inh inactive, AMA1 RON2 block inactive, SARS PLpro yeast inactive, Pf growth 48h inactive, CHX counter inactive and Pf growth 96h inactive.
`OCCCN1CCN(CCCOc2ccccc2-c2ccccc2)CC1` gave Shiga toxin inh inactive, AMA1 RON2 block inactive, SARS PLpro yeast inactive, Pf growth 48h inconclusive, CHX counter inactive and Pf growth 96h 10.4µM.
C/C(=N/Nc1ccnc2cc(Cl)ccc12)c1ccc(O)cc1 was read as AMA1 RON2 block inactive, SARS PLpro yeast inactive, Pf growth 48h 0.33µM and Pf growth 96h 0.29µM.
Cc1ccc(/C=N\NC(=O)c2ccc(Cn3cc(Br)c([N+](=O)[O-])n3)o2)o1 was read as Shiga toxin inh inactive, AMA1 RON2 block inactive, SARS PLpro yeast inactive, Pf growth 48h inactive, CHX counter inactive and Pf growth 96h inconclusive.
CCOC(=O)CCCc1c[nH]c2ccccc12 was read as Shiga toxin inh inactive, AMA1 RON2 block inactive, SARS PLpro yeast inactive, Pf growth 48h inactive, CHX counter inactive and Pf growth 96h inconclusive.
`COc1ccc(N(C(C)=O)S(=O)(=O)c2cc(OC)ccc2OC)cc1` gave Shiga toxin inh inactive, AMA1 RON2 block inactive, SARS PLpro yeast inactive, Pf growth 48h inactive, CHX counter inactive and Pf growth 96h 8.28µM.
Screening O=C(CN(c1ccccc1)S(=O)(=O)c1ccccc1)N/N=C/c1ccco1 returned Shiga toxin inh inactive, AMA1 RON2 block inactive, SARS PLpro yeast inactive, Pf growth 48h inactive, CHX counter inactive and Pf growth 96h 3.7µM.
CN1C(=O)N(C)C(c2cccc([N+](=O)[O-])c2)C2=C1CCCC2=O (stereo not given) was read as Shiga toxin inh inactive, AMA1 RON2 block inactive, SARS PLpro yeast inactive, Pf growth 48h inactive, CHX counter inactive and Pf growth 96h inactive.
Screening COc1ccc(C(=O)Nc2cccc(C(=O)N3CCCC3)c2)cc1 returned Shiga toxin inh inactive, AMA1 RON2 block inactive, SARS PLpro yeast inactive, Pf growth 48h inactive, CHX counter 10.6 and Pf growth 96h inactive.
`O=S1(=O)N[C@@H](c2ccccc2)COc2cc(Br)ccc21` gave AMA1 RON2 block inactive.
For O=C(N/N=C/c1ccc(O)c(O)c1)N/N=C/c1ccc(O)c(O)c1 the results were Shiga toxin inh inactive, AMA1 RON2 block inconclusive, SARS PLpro yeast inactive, Pf growth 48h inconclusive, CHX counter inactive and Pf growth 96h inactive.
